Here are results for four compounds from PubChem BioAssay AID602143 (Vanderbilt Specialized Chemistry Center, 2011).

Values without a mark were called inactive. Rule as the data show it: active = remaining activity below about 50%; inactive = the rest.

This assay deals with Phospholipase D2 (Homo sapiens) (UniProt O14939). The assay can be described thus: cellular phospholipase D2 activity inhibition – cell-based, HEK293, single concentration (AID 602143).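 Also: tested at 200 nM.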 Particulars: HEK293 cellular PLD2 activity, percent of control; active compounds read low.
Chain of Phospholipase D2 (Homo sapiens) (O14939 whole entry, looked up): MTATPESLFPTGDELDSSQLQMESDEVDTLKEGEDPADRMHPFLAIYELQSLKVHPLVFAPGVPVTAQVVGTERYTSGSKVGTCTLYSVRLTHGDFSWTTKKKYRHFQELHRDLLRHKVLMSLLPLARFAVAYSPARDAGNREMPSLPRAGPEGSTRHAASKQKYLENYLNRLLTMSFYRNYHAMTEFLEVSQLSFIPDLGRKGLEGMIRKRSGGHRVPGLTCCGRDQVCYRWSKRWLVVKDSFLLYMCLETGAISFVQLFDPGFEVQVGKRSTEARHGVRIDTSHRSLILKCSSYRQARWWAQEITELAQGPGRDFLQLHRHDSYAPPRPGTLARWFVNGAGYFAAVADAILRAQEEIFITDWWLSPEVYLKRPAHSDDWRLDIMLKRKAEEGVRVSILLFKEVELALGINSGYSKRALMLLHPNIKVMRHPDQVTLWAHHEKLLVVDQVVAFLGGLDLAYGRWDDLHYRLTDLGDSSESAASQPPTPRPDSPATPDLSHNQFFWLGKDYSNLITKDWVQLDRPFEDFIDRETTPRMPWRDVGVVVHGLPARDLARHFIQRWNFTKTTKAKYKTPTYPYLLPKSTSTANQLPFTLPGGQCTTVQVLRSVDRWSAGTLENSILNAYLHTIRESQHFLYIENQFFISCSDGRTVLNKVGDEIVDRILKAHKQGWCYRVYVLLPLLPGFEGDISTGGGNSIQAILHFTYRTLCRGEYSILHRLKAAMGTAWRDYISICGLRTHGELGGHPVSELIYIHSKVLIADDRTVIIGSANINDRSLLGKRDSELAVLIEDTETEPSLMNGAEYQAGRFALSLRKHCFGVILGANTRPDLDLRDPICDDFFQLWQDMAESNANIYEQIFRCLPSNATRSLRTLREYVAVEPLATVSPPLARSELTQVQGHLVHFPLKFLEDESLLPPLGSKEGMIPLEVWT
Chain of Phospholipase D2 (Homo sapiens) (O14939 whole entry, looked up): as above
Take `Cn1c(=O)n(C2CCN(CCNC(=O)c3ccc4ccccc4c3)CC2)c2ccccc21`: the remaining activity was 52.7%.

`COc1ccc(S(=O)(=O)NCCN2CCC(n3c(=O)[nH]c4ccccc43)CC2)cc1`: the remaining activity was 127%.

Turning to `O=C(NCCN1CCC(c2nc3ccccc3[nH]2)CC1)c1cnc2ccccc2c1`, the remaining activity was 80.6%.

Take `O=C1c2ccccc2C(=O)N1CCCN1CCC(n2c(=O)[nH]c3cc(Cl)ccc32)CC1`: the remaining activity is 74.6%.
